Drawing on ChEMBL document CHEMBL4513146, “CO-ADD screening of Karazin Kharkiv National University (Ukraine) compounds”, this text covers Inhibition for 40 compounds.

Measured potencies and affinities stand elsewhere.

One test has as its system Klebsiella pneumoniae. The settings on record: Concentration 32 ug.mL-1;; ASSAY_TEST Inhibition of Bacterial Growth; detection method Absorption (OD600); MEDIA CAMHB; plate type 384well; NBS; CORNING #3640; time 18 hr.
For the compound `CCc1nnc2c(SCC(=O)Nc3ccc(C(C)=O)cc3)nc3ccccc3n12`, the Inhibition was found to be 9.87%.
Turning to `COc1cccc(CN(c2ccc(F)c(F)c2)S(=O)(=O)c2ccc3nnc(C)n3c2)c1`, the Inhibition is 7.43%.
Regarding `Cc1ccc(-c2ccc3nn(CC(=O)NCc4ccc(Cl)cc4)c(=O)n3n2)cc1C`, the Inhibition was determined as 6.14%.
Same read-out and setting: to `COc1ccc(OC)c(NC(=O)Cn2nc3ccc(-c4ccc(C)cc4)nn3c2=O)c1` belongs 1.76%; to `COc1ccc(N(Cc2cccc(F)c2)S(=O)(=O)c2ccc3nnc(C)n3c2)cc1`, 0.18%; to `CCC(Sc1nnc2c(=O)n(-c3ccc(C)c(C)c3)ccn12)C(=O)Nc1cc(OC)ccc1OC` (stereo not given), 5.57%.
Turning to `COc1ccc(-c2cc3c4nn(CC(=O)Nc5cccc(C)c5)c(=O)n4ccn3n2)cc1`, the Inhibition stood at 3.49%.
The same measure, in the same setting: to `Cc1ccc(NC(=O)CSc2nc3ccccc3n3cnnc23)c(C)c1` belongs 0.98%; to `Cc1nnc2ccc(S(=O)(=O)N(Cc3ccccc3Cl)c3ccc(F)cc3)cn12`, 0.63%.
Take `COc1ccc(NC(=O)Cn2nc3cc(C)nc(Nc4ccc(F)c(C)c4)n3c2=O)cc1`: the Inhibition is recorded as 10.41%.
On the same count and under the same terms, then `COc1ccccc1CNC(=O)Cn1nc2c(N3CCSCC3)nccn2c1=O`, with 3.04%; and `O=c1c2sccc2n2c(SCc3cccc(C(F)(F)F)c3)nnc2n1Cc1cccs1`, with 1.3%.
For `CCc1nnc2ccc(S(=O)(=O)N(Cc3ccccc3F)c3ccc(OC)cc3)cn12`, the Inhibition is recorded as 7.78%.
For `O=C(Cn1nc2ccc(Sc3cccc(F)c3)nn2c1=O)NCc1ccc(Cl)cc1`, the Inhibition came out at 0.3%.
Regarding `CCc1ccc(N(Cc2ccc(C)cc2)S(=O)(=O)c2cccn3c(C)nnc23)cc1`, the Inhibition amounted to 3.2%.
Still for that read-out and setting: to `Cc1ccc(-c2ccc3nn(Cc4cccc(F)c4)c(=O)n3n2)cc1C` belongs 7.96%; to `CCCn1c(=O)c2sccc2n2c(=O)n(CC(=O)c3cc(C)ccc3C)nc12`, 9.58%; to `CC(C)c1nnc2c(SCC(=O)Nc3ccc(C#N)cc3)nc3ccccc3n12`, 10.23%.
With `CC1CCN(C(=O)Cn2nc3n(Cc4cccs4)c(=O)c4sccc4n3c2=O)CC1`, the Inhibition stood at 0.67%.
`Cc1ccccc1CN(c1ccc(C(C)C)cc1)S(=O)(=O)c1cccn2cnnc12`: the Inhibition came to 21.6%.
Turning to `COc1ccc(NC(=O)Cn2nc3c(N4CCCC4)nccn3c2=O)cc1Cl`, the Inhibition amounted to 15.87%.
In the case of `Cc1ccc(NC(=O)Cn2nc3c(Oc4ccccc4C)nccn3c2=O)cc1F`, the Inhibition is recorded as 11.18%.
As to `O=C(Cn1nc2c(SC3CCCCC3)nccn2c1=O)Nc1ccc(F)cc1`, the Inhibition is 10.22%.
Turning to `Cc1ccc(NC(=O)c2ccc3nnc(SCC(=O)Nc4ccc(Br)cc4)n3c2)cc1`, the Inhibition was found to be 8.72%.
Turning to `Cc1ccc(Sc2nccn3c(=O)n(CC(=O)Nc4ccccc4C)nc23)c(C)c1`, the Inhibition came to 6.75%.
As to `O=C(CCc1nnc2c3cc(-c4ccc(F)cc4)nn3ccn12)NCc1ccccc1Cl`, the Inhibition was 1.44%.
The same measure, in the same setting: then `O=c1c2nn(Cc3ccc(F)cc3)c(=O)n2ccn1-c1ccccc1`, with 9.86%.
On to `Cc1ccccc1Oc1nc2ccccc2n2c(=O)n(CC(=O)NCc3ccc4c(c3)OCO4)nc12`, for which the Inhibition is 17.68%.
Consider `Cc1cc(C)cc(Nc2nc(C)cc3nn(CC(=O)NC4CCCC4)c(=O)n23)c1`, for which the Inhibition is on record as 17.93%.
With `CCCCOc1ccc(-c2cc3c4nnc(SCC(=O)N(C)c5ccc(F)cc5)n4ccn3n2)cc1`, the Inhibition stood at 3.98%.
Turning to `COc1ccc(OC)c(NC(=O)Cn2nc3c4c5c(sc4ncn3c2=O)CCCC5)c1`, the Inhibition was 8.89%.
Consider `O=C(Cn1nc2c(Sc3ccccc3)nccn2c1=O)Nc1ccc2c(c1)OCCO2`, for which the Inhibition was 12.02%.
On the same count and under the same terms, then `O=c1c2sccc2n2c(=O)n(Cc3ccc(F)cc3)nc2n1Cc1cccs1`, with 10.32%; and `CCOc1ccc(-n2ccn3c(SCC(=O)Nc4ccccc4C(F)(F)F)nnc3c2=O)cc1`, with 17.14%; and `O=C(CSc1nc2ccccc2n2cnnc12)N1CCN(c2ccc(F)cc2)CC1`, with 8.82%.
`Cc1nnc2ccc(S(=O)(=O)N(Cc3cccc(F)c3)c3cc(F)cc(F)c3)cn12`: the Inhibition came out at 10.98%.
As to `CC(C)CCNC(=O)Cn1nc2n(Cc3cccs3)c(=O)c3sccc3n2c1=O`, the Inhibition was 6.63%.
For `Cc1nnc2c(S(=O)(=O)N(Cc3ccccc3F)c3ccc(C(C)C)cc3)cccn12`, the Inhibition is 0.43%.
Still for that read-out and setting: then `CC(C)Cn1c(=O)c2sccc2n2c(=O)n(Cc3cccc(Br)c3)nc12`, with 8.23%; and `COc1ccc(-c2cc3c4nnc(SCC(=O)NCc5cccc(OC)c5OC)n4ccn3n2)cc1`, with 6.86%.

A further test concerns Candida albicans. The note with it: Concentration 32 ug.mL-1; ASSAY_TEST Inhibition of Fungal Growth; detection method Absorption (OD530).
As for `CCc1nnc2c(SCC(=O)Nc3ccc(C(C)=O)cc3)nc3ccccc3n12`, the Inhibition was found to be 2.43%.
Take `COc1cccc(CN(c2ccc(F)c(F)c2)S(=O)(=O)c2ccc3nnc(C)n3c2)c1`: the Inhibition amounted to 1.78%.
On to `Cc1ccc(-c2ccc3nn(CC(=O)NCc4ccc(Cl)cc4)c(=O)n3n2)cc1C`, for which the Inhibition amounted to 6.17%.
The same measure, in the same setting: then `COc1ccc(OC)c(NC(=O)Cn2nc3ccc(-c4ccc(C)cc4)nn3c2=O)c1`, with 0.83%; and `COc1ccc(N(Cc2cccc(F)c2)S(=O)(=O)c2ccc3nnc(C)n3c2)cc1`, with 7.1%.
Still for that read-out and setting: to `CCC(Sc1nnc2c(=O)n(-c3ccc(C)c(C)c3)ccn12)C(=O)Nc1cc(OC)ccc1OC` (stereo not given) belongs 2.66%; to `COc1ccc(-c2cc3c4nn(CC(=O)Nc5cccc(C)c5)c(=O)n4ccn3n2)cc1`, 3.36%; to `Cc1ccc(NC(=O)CSc2nc3ccccc3n3cnnc23)c(C)c1`, 26.16%.
Regarding `Cc1nnc2ccc(S(=O)(=O)N(Cc3ccccc3Cl)c3ccc(F)cc3)cn12`, the Inhibition was determined as 5.22%.
With `COc1ccc(NC(=O)Cn2nc3cc(C)nc(Nc4ccc(F)c(C)c4)n3c2=O)cc1`, the Inhibition is 4.68%.
Same read-out and setting: then `COc1ccccc1CNC(=O)Cn1nc2c(N3CCSCC3)nccn2c1=O`, with 3.29%; and `O=c1c2sccc2n2c(SCc3cccc(C(F)(F)F)c3)nnc2n1Cc1cccs1`, with 16.7%.
Same read-out and setting: then `CCc1nnc2ccc(S(=O)(=O)N(Cc3ccccc3F)c3ccc(OC)cc3)cn12`, with 3.86%; and `O=C(Cn1nc2ccc(Sc3cccc(F)c3)nn2c1=O)NCc1ccc(Cl)cc1`, with 1.92%; and `CCc1ccc(N(Cc2ccc(C)cc2)S(=O)(=O)c2cccn3c(C)nnc23)cc1`, with 0.84%.
As for `Cc1ccc(-c2ccc3nn(Cc4cccc(F)c4)c(=O)n3n2)cc1C`, the Inhibition is 2.65%.
Take `CCCn1c(=O)c2sccc2n2c(=O)n(CC(=O)c3cc(C)ccc3C)nc12`: the Inhibition is reported as 6.28%.
On to `CC(C)c1nnc2c(SCC(=O)Nc3ccc(C#N)cc3)nc3ccccc3n12`, for which the Inhibition was determined as 0.55%.
Consider `CC1CCN(C(=O)Cn2nc3n(Cc4cccs4)c(=O)c4sccc4n3c2=O)CC1`, for which the Inhibition was found to be 6.15%.
With `Cc1ccccc1CN(c1ccc(C(C)C)cc1)S(=O)(=O)c1cccn2cnnc12`, the Inhibition turned out to be 3.03%.
The same measure, in the same setting: to `COc1ccc(NC(=O)Cn2nc3c(N4CCCC4)nccn3c2=O)cc1Cl` belongs 1.28%.
In the case of `Cc1ccc(NC(=O)Cn2nc3c(Oc4ccccc4C)nccn3c2=O)cc1F`, the Inhibition is listed as -0.61%.
Turning to `O=C(Cn1nc2c(SC3CCCCC3)nccn2c1=O)Nc1ccc(F)cc1`, the Inhibition was 0.1%.
`Cc1ccc(NC(=O)c2ccc3nnc(SCC(=O)Nc4ccc(Br)cc4)n3c2)cc1`: the Inhibition was found to be 1.55%.
Still for that read-out and setting: to `Cc1ccc(Sc2nccn3c(=O)n(CC(=O)Nc4ccccc4C)nc23)c(C)c1` belongs 4.26%; to `O=C(CCc1nnc2c3cc(-c4ccc(F)cc4)nn3ccn12)NCc1ccccc1Cl`, 9.78%; to `O=c1c2nn(Cc3ccc(F)cc3)c(=O)n2ccn1-c1ccccc1`, 2.87%.
Take `Cc1ccccc1Oc1nc2ccccc2n2c(=O)n(CC(=O)NCc3ccc4c(c3)OCO4)nc12`: the Inhibition came out at 19.82%.
In the case of `Cc1cc(C)cc(Nc2nc(C)cc3nn(CC(=O)NC4CCCC4)c(=O)n23)c1`, the Inhibition was 3.67%.
Take `CCCCOc1ccc(-c2cc3c4nnc(SCC(=O)N(C)c5ccc(F)cc5)n4ccn3n2)cc1`: the Inhibition came out at 15.18%.
As to `COc1ccc(OC)c(NC(=O)Cn2nc3c4c5c(sc4ncn3c2=O)CCCC5)c1`, the Inhibition came to 0.7%.
Consider `O=C(Cn1nc2c(Sc3ccccc3)nccn2c1=O)Nc1ccc2c(c1)OCCO2`, for which the Inhibition is -0.06%.
Turning to `O=c1c2sccc2n2c(=O)n(Cc3ccc(F)cc3)nc2n1Cc1cccs1`, the Inhibition was 43.23%.
On to `CCOc1ccc(-n2ccn3c(SCC(=O)Nc4ccccc4C(F)(F)F)nnc3c2=O)cc1`, for which the Inhibition was determined as 2.4%.
Consider `O=C(CSc1nc2ccccc2n2cnnc12)N1CCN(c2ccc(F)cc2)CC1`, for which the Inhibition amounted to 1.33%.
Regarding `Cc1nnc2ccc(S(=O)(=O)N(Cc3cccc(F)c3)c3cc(F)cc(F)c3)cn12`, the Inhibition is given as -1.03%.
Turning to `CC(C)CCNC(=O)Cn1nc2n(Cc3cccs3)c(=O)c3sccc3n2c1=O`, the Inhibition was -0.58%.
As to `Cc1nnc2c(S(=O)(=O)N(Cc3ccccc3F)c3ccc(C(C)C)cc3)cccn12`, the Inhibition was 0.44%.
For the compound `CC(C)Cn1c(=O)c2sccc2n2c(=O)n(Cc3cccc(Br)c3)nc12`, the Inhibition is -0.42%.
As for `COc1ccc(-c2cc3c4nnc(SCC(=O)NCc5cccc(OC)c5OC)n4ccn3n2)cc1`, the Inhibition was found to be 0.88%.
